This is a sample that favours compounds with a hit; in the whole collection about 2.8% have one here.
EWS-Fli inh – EWS/Fli transcriptional activity inhibition; inhibition, % at 12.6 µM; A673 NR0B1-luciferase reporter, viability-normalised; 350,000 compounds, 0.67% hits;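 active = mean inhibition of at least 50% after viability correction, with every replicate also passing that limit; inconclusive = mean reaches 50% but only one of two replicates passes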;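 note: firefly luciferase signal divided by Alamar Blue viability fluorescence both relative to DMSO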
PAX8 inh HTS – PAX8 transcriptional activity inhibition; inhibition, % at 12.6 µM; RMG-I TPO-luciferase reporter, SteadyGlo, 24 h; 360,000 compounds, 1.2% hits; AID 652154;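 active = mean replicate inhibition at least 60% with every replicate also reaching 60%; inconclusive = only one of the two criteria is met; inactive = mean below 60% and not all replicates reaching 60%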;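 note: luciferase light reporting Pax8 driven TPO promoter activity; plate controls were median of neutral control wells for no effect and mitoxantrone controls for full effect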
TROY NFkB inh – blocks TROY-dependent signaling in reporter cells. AID 1347056. 360,000 compounds, 0.98% hits. Q293 LMP1-TROYcd NF-kB luciferase reporter, 4 h. inhibition, % at 10 µM;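 active = compounds whose plate-normalised and pattern-corrected inhibition of the luciferase reporter signal at the single screening dose is 50% or more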
LGR2 antag – blocks bursicon-induced cAMP signaling via Drosophila LGR2 | 380,000 compounds, 0.35% hits | HEK293 LGR2, CRE-luciferase, bursicon-stimulated, 4 h | AID 720647 | inhibition, % at 9.99 µM;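 active = drop in luminescence signal, shown as inhibition above about 50% in the replicate tests, limit read from the data, passing the limit was not always enough; inconclusive = probably only some replicates passing the limit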;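 note: agonist challenge used bursicon conditioned medium at about half maximal strength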
TWEAK Fn14 block – blocks TWEAK-Fn14 interaction in a reporter cell assay | inhibition, % at 10 µM | 360,000 compounds, 2% hits | TWEAK-stimulated Fn14 reporter cells, luciferase luminescence, 8 h | AID 1159606; in the data active = inhibition above about 50%
* marks the source's active call; other numbers are inactive results; ? = inconclusive; / = not tested or not shown; ! = not active in a repeat.

SMILES	EWS-Fli inh	PAX8 inh HTS	TROY NFkB inh	LGR2 antag	TWEAK Fn14 block
Cc1ccc(S(=O)(=O)N2CCC(C(=O)Nc3ccc(S(=O)(=O)N4CCCC4)cc3)CC2)cc1C	11	67*	14	-3	14
Fc1ccc(-c2nc3n(n2)Cc2ccccc2-3)cc1	/	/	30	/	58*
Cc1nc2cc(NC(=O)N3c4ccccc4CC3C)ccc2n1C (configuration not stated)	9	/	39	12	57*
C[C@@H]1CN([C@H](C)CO)C(=O)Cc2cc(NC(=O)Nc3ccc(C(F)(F)F)cc3)ccc2O[C@H]1CN(C)Cc1ccc(Oc2ccccc2)cc1	-9	-11	/	4	/
Cc1noc(C)c1NC(=O)Nc1cccc2c1O[C@@H](CN(C)C)[C@@H](C)CN([C@@H](C)CO)C2=O	3	6	/	6	/
COc1ccc(S(=O)(=O)N(C)C[C@@H]2Oc3c(NC(=O)Nc4cccc5ccccc45)cccc3C(=O)N([C@@H](C)CO)C[C@@H]2C)cc1	4	/	/	-6	/
C[C@H]1CCCCO[C@@H](CN(C)C(=O)Cc2ccccc2)[C@@H](C)CN([C@@H](C)CO)C(=O)c2cc(NC(=O)Cc3ccccc3)ccc2O1	-8	-16	/	-2	/
Cc1cccc(C)c1NS(=O)(=O)c1ccc(NC(=O)c2ccc(Cl)c([N+](=O)[O-])c2)cc1	11	22	68*	9	87*
O=C(C[C@@H]1CC[C@@H]2[C@H](COC[C@@H](O)CN2Cc2cc(F)ccc2F)O1)NCc1ccccc1	3	-10	/	-18	/
CCCCCc1ccc(OCCOCCn2c[n+](C)c3ccccc32)c(CCCCC)c1	/	/	52*	/	89*
O=c1cnn(Cc2ccc(F)cc2)c2ccccc12	5	4	-20	13	-3
Cc1ccc(C(=O)N/N=C(/CC(=O)c2cccs2)C(F)(F)F)cc1	-3	8	53*	-15	0
Cc1ccc(CSc2nnc(-c3ccncc3)n2C)cc1	/	-18	4	/	-5
C[C@H]1CN([C@@H](C)CO)C(=O)c2cc(-c3ccccc3F)cnc2O[C@@H]1CN(C)C(=O)C1CC1	-1	/	/	-7	/
Cc1cc(C)cc(NC(=S)Nc2cccc3ccccc23)c1	17	12	33	14	-1
CC(=O)NC(c1ccccc1)c1cc(Cl)c2cccnc2c1O (configuration not stated)	21	85*	10	8	12
Cc1ccc(Nc2nc(NCc3ccco3)c3ccccc3n2)cc1	-22	16	70*	96*	85*
C[C@H]1CN([C@@H](C)CO)C(=O)c2cccc(NS(=O)(=O)c3cccs3)c2O[C@@H]1CN(C)Cc1ccc(C(=O)Nc2ccccc2N)cc1	7	1	/	13	/
C[C@@H]1CCCCO[C@H](CN(C)C(=O)Nc2ccc(C(F)(F)F)cc2)[C@H](C)CN([C@@H](C)CO)C(=O)c2cc(NS(=O)(=O)c3cccs3)ccc2O1	11	32	/	12	/
Cc1cccc(OCCNc2ccc([N+](=O)[O-])cn2)c1	-1	-1	-21	1	-2
CCc1nnc(NC(=O)CSc2nc(C)c3c(c2C#N)CCCC3)s1	18	/	65*	23	58*
C[C@@H]1CN([C@H](C)CO)C(=O)Cc2cc(NS(=O)(=O)c3cn(C)cn3)ccc2O[C@H]1CN(C)S(=O)(=O)c1cccs1	-2	-12	/	13	/
OC[C@@H]1[C@H](c2ccc(C#CC3CC3)cc2)[C@H]2CN(CCC(F)(F)F)CCCCN12	-1	-20	/	/	/
C[C@@H]1CCCCO[C@H](CN(C)Cc2ccc(C(F)(F)F)cc2)[C@H](C)CN([C@H](C)CO)C(=O)c2cc(NS(=O)(=O)c3ccc(Cl)cc3)ccc2O1	11	99*	/	32	/
COc1ccc(NC(=O)C2C(c3ccccc3)C2(Cl)Cl)c(OC)c1 (configuration not stated)	13	17	28	6	32
SMILES	EWS-Fli inh	PAX8 inh HTS	TROY NFkB inh	LGR2 antag	TWEAK Fn14 block
Cc1ccc(Nc2cc(C)nn2-c2nc(C)cc(C)n2)cc1	/	1	3	/	-5
CCn1c(=NC(=O)c2ccc(S(=O)(=O)N3CCOCC3)cc2)sc2cccc(OC)c21	/	/	38	/	60*
C[C@H]1CCCCO[C@@H](CN(C)Cc2ccc3c(c2)OCO3)[C@@H](C)CN([C@@H](C)CO)C(=O)c2cc(NC(=O)Nc3ccc(C(F)(F)F)cc3)ccc2O1	-5	-18	/	22	/
CN(Cc1cc(Cl)cc(Cl)c1)CC(C(=O)c1ccccc1)c1ccccc1 (configuration not stated)	6	79*	-12	?	15
COc1ccc(NC(=O)N2CCCCN3[C@H](CO)[C@H](c4ccc(C5=CCCC5)cc4)[C@H]3C2)cc1	18	43	/	/	/
COc1ccccc1-n1c(-c2ccccc2)c[nH]c1=S	0	0	9	-11	-4
Cc1cc(C(=O)Nc2ccc3c(c2)C(=O)N(C)[C@@H]2CC[C@H](CC(=O)NCc4ccc(-c5ccccc5)cc4)O[C@H]2CO3)no1	57*	80*	/	/	/
COc1ccc(S(=O)(=O)N2C[C@H](O)COC[C@H]3O[C@@H](CC(=O)NCCCN4CCOCC4)CC[C@@H]32)cc1	-6	0	/	-17	/
O=C(c1ccccc1)C(CN1CCCCC1)c1ccccc1 (configuration not stated)	69*	69*	8	?	71*
COCCn1c(C)cc(C(=O)COC(=O)c2cccc(O)c2)c1C	40	39	86*	85*	96*
C=CCn1c(SCC(=O)Nc2sccc2C(N)=O)nc2sc(CC)cc2c1=O	/	/	48	/	72*
CN(C)N=Nc1nc[nH]c1C(N)=O	-3	102*	10	3	2
COc1ccc(S(=O)(=O)Nc2cccc3c2O[C@H](CN(C)Cc2ccc(Oc4ccccc4)cc2)[C@H](C)CN([C@@H](C)CO)C3=O)cc1	3	/	/	-7	/
Cc1cc(C)c(NS(=O)(=O)c2ccc(NC(=O)c3cccs3)cc2)c(C)c1	/	10	51*	37	41
O=c1[nH]c(=O)n(-c2ccc(F)cc2)c2c1C(C(F)(F)F)(C(F)(F)F)N=C(c1ccc(F)cc1)N2	25	15	42	31	65*
CN(C)CCCN(Cc1cc2cc3c(cc2[nH]c1=O)OCO3)C(=S)Nc1cccc(Cl)c1	10	11	51*	/	28
O=c1cc(-c2ccc3c(c2)OCO3)oc2ccccc12	-57	/	-66	-81	-22
CCCCc1nnc(NC(=O)CN(C)S(=O)(=O)c2ccc(C)cc2)s1	/	8	3	16	4
CCCNC(=O)c1nnsc1S(=O)c1ccc(Cl)cc1 (configuration not stated)	41	79*	59*	103*	72*
OC1(c2cccc(C(F)(F)F)c2)CCN(c2ncnc3c2[nH]c2ccc(F)cc23)CC1	/	/	77*	/	98*
CC(=O)c1ccc(-n2c(CCC(=O)O)ccc2-c2cccs2)cc1	-4	/	57*	-64	61*
CCOc1ccc(/C=N/NS(=O)(=O)c2ccc(C)cc2)cc1OC	1	-7	15	-22	-7
O=C(C[C@H]1CC[C@H]2[C@@H](COC[C@@H](O)CN2Cc2cccc(F)c2)O1)NCc1cccc(F)c1	0	14	/	1	/
CC1CCCC(NC(=O)COC(=O)c2ccccc2Sc2ccccc2C#N)C1C (configuration not stated)	2	133*	9	-3	10
CC(C)C(=O)Nc1ccc2c(c1)C(=O)N(C)[C@@H]1CC[C@H](CC(=O)NCc3ccc(F)cc3)O[C@@H]1CO2	-9	15	/	-1	/
O=C1NC(=S)SC1=Cc1ccccc1Cl	0	-28	13	/	-12

Bioassay records from PubChem BioAssay.
